# Assay results as given in paper PMC7862700, “An all-to-all approach to the identification of sequence-specific readers for epigenetic DNA modifications on cytosine”.
# Assays:
# Test in all cases: DAPPL (digital affinity profiling via proximity ligation, sequencing); 10 mM Tris-HCl pH 7.5, 50 mM NaCl, 1 mM DTT, 4% glycerol, room temperature, 30 min; GST-TFs on glutathione beads, 16-mer random dsDNA library, 0.1% formaldehyde crosslink after washing; high values mean tight binding
# [1] = molecular target: HSF1 (Homo sapiens, UniProt Q00613 1-529); conditions: protein: recombinant; tags: N-terminal GST; chain copies: 3; dsDNA, one strand shown
# HSF1, sequence (Q00613 whole entry, the tested form may be a part): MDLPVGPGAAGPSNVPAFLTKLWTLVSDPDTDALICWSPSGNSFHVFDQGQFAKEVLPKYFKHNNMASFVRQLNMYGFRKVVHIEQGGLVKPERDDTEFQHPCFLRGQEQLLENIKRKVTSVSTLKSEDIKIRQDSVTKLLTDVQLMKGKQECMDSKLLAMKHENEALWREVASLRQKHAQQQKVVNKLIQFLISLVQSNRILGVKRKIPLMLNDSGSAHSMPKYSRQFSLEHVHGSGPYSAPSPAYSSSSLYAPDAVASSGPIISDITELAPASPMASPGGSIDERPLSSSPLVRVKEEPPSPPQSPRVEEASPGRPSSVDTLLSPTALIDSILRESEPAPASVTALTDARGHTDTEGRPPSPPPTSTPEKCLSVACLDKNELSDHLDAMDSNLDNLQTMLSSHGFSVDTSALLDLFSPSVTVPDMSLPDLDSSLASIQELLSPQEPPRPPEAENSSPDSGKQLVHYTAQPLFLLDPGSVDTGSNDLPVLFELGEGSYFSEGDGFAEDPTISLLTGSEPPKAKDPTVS
# Method in brief: (§1)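 Yeast served to express human transcription factors as GST fusions, which were then captured on glutathione beads and labelled with DNA barcodes. Pooled with a tag-only sample, they were incubated with 200 nmole of a 16-mer random double-stranded DNA library for 30 min at room temperature in Tris/NaCl/DTT/glycerol buffer, washed, crosslinked with 0.1% formaldehyde, ligated by proximity, amplified by PCR and sequenced. Dividing each hexamer's read frequency for a factor by its frequency for the tag-only sample gives the binding signal.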
# [2] = molecular target: SPI1 (Homo sapiens, UniProt P17947 1-270); conditions: protein: recombinant; tags: N-terminal GST; dsDNA, one strand shown
# Method in brief: as §1
# [3] = molecular target: T1, SPIC (Homo sapiens, UniProt Q8N5J4 1-248); conditions: protein: recombinant; tags: N-terminal GST; dsDNA, one strand shown
# T1 sequence: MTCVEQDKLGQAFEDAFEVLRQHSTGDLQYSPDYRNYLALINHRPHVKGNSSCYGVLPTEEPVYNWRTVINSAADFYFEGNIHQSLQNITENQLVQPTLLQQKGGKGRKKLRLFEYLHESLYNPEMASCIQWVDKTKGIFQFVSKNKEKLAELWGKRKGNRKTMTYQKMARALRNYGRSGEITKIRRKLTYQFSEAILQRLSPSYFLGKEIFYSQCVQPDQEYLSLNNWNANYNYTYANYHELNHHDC
# Method in brief: as §1
# [4] = molecular target: T2, ELK4 (Homo sapiens, UniProt P28324-2 1-405); conditions: protein: recombinant; tags: N-terminal GST; dsDNA, one strand shown
# T2 sequence: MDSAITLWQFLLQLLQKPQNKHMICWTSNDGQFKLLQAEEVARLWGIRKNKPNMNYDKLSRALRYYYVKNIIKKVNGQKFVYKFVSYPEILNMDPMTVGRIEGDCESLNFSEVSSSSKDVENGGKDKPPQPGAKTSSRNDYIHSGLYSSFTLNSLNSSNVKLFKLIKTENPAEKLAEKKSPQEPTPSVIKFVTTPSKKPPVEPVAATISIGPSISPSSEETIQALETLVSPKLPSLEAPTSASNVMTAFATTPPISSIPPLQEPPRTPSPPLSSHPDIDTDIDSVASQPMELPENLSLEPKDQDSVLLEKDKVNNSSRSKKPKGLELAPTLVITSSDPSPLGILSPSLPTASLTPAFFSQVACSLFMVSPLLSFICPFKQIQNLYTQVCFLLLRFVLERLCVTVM
# Method in brief: as §1
# [5] = molecular target: T3, ETV3 (Homo sapiens, UniProt P41162-2 1-143); conditions: protein: recombinant; tags: N-terminal GST; dsDNA, one strand shown
# T3 sequence: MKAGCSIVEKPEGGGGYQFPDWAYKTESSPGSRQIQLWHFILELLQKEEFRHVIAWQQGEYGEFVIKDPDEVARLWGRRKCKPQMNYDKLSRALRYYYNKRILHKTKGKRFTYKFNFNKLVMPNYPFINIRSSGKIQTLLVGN
# Method in brief: as §1
# [6] = molecular target: T4, GABPA (Homo sapiens, UniProt Q06546 1-454); conditions: protein: recombinant; tags: N-terminal GST; dsDNA, one strand shown
# T4 sequence: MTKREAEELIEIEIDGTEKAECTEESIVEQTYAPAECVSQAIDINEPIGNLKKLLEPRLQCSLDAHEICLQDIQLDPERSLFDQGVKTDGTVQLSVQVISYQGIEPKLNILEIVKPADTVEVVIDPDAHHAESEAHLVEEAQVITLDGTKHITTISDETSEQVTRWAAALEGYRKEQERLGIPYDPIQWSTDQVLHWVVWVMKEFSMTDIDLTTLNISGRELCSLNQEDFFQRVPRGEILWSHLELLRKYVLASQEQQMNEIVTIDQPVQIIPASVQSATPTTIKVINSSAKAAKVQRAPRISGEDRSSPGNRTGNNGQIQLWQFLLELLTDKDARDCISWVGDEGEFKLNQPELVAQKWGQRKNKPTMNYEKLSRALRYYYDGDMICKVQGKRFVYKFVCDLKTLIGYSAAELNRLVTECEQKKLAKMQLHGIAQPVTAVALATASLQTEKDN
# Method in brief: as §1
# [7] = molecular target: ELF1 (Homo sapiens, UniProt P32519 1-619); conditions: protein: recombinant; tags: N-terminal GST; dsDNA, one strand shown
# ELF1, sequence (P32519 whole entry): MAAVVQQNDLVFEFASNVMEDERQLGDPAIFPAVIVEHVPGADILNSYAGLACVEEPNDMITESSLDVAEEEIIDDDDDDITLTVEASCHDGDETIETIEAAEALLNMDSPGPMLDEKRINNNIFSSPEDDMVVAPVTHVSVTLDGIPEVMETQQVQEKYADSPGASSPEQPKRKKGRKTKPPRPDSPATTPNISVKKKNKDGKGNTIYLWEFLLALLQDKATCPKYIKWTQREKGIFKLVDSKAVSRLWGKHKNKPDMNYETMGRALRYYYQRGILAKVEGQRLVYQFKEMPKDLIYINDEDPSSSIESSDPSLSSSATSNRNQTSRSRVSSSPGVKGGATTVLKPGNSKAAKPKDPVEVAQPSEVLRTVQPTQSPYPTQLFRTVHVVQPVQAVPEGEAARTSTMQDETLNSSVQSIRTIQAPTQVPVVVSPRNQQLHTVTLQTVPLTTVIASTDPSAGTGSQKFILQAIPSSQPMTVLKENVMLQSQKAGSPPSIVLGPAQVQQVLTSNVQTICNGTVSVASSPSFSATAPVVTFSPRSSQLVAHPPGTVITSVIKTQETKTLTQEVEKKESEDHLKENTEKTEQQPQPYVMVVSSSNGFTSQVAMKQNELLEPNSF
# Method in brief: as §1
# [8] = molecular target: T5, EHF (Homo sapiens, UniProt Q9NZC4 1-300); conditions: protein: recombinant; tags: N-terminal GST; dsDNA, one strand shown
# T5 sequence: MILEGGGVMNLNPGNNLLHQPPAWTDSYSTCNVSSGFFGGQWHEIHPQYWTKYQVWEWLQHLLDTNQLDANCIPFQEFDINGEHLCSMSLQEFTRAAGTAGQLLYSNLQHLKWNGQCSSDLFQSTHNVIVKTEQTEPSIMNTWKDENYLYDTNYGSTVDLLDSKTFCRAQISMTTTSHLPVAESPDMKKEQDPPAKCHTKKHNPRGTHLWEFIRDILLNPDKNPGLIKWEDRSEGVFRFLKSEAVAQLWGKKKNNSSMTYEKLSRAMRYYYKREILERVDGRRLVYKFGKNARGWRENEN
# Method in brief: as §1
# [9] = molecular target: SPIB (Homo sapiens, UniProt Q01892 1-262); conditions: protein: recombinant; tags: N-terminal GST; dsDNA, one strand shown
# SPIB, sequence (Q01892 whole entry): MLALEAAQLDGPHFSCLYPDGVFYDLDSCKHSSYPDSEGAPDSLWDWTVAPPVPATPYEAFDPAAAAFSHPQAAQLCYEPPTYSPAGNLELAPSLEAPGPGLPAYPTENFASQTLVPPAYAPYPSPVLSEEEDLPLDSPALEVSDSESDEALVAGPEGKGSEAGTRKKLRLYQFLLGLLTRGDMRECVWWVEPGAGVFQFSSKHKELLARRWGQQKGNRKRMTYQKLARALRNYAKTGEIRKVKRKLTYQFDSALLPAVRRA
# Method in brief: as §1
# [10] = molecular target: T6, ELK3 (Homo sapiens, UniProt P41970 1-407); conditions: protein: recombinant; tags: N-terminal GST; dsDNA, one strand shown
# T6 sequence: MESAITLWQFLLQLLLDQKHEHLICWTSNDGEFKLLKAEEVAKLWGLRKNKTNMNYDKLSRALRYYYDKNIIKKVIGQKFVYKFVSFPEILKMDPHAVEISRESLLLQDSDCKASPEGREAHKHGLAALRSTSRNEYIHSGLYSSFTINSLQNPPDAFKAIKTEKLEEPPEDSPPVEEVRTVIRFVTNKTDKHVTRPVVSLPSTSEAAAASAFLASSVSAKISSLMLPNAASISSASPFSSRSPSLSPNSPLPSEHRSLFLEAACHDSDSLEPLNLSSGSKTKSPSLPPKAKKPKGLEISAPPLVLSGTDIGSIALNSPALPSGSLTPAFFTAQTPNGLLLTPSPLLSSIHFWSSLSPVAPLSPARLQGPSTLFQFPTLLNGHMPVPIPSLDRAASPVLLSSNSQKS
# Method in brief: as §1
# [11] = molecular target: ELF4 (Homo sapiens, UniProt Q99607 1-663); conditions: protein: recombinant; tags: N-terminal GST; dsDNA, one strand shown
# ELF4, sequence (Q99607 whole entry): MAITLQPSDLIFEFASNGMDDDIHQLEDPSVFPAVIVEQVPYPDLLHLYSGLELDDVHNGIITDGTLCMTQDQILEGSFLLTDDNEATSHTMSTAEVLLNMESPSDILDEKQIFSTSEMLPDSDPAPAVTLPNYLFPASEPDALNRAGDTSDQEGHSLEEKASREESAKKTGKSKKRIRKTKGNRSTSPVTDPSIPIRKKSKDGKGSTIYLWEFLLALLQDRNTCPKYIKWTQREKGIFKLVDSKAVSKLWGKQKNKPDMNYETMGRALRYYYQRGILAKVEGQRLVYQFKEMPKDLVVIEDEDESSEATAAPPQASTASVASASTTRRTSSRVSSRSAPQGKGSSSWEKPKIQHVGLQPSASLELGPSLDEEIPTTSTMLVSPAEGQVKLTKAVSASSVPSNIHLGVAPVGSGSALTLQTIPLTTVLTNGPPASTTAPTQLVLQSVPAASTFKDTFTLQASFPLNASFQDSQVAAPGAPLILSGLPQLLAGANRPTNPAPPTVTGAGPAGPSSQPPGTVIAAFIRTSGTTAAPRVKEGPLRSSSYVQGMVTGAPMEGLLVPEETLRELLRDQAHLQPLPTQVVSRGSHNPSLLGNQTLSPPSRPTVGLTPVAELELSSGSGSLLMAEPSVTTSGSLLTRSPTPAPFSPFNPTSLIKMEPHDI
# Method in brief: as §1
# [12] = molecular target: T7, ETV2 (Homo sapiens, UniProt O00321 1-342); conditions: protein: recombinant; tags: N-terminal GST; dsDNA, one strand shown
# T7 sequence: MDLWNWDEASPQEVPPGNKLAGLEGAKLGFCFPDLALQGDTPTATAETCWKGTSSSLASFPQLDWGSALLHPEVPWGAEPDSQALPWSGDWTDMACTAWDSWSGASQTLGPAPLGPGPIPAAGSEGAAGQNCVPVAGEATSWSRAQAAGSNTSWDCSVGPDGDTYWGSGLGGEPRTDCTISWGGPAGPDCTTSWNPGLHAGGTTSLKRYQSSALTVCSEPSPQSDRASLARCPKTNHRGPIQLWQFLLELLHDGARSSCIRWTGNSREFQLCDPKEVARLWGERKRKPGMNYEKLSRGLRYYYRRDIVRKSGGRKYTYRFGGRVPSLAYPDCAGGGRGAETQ
# Method in brief: as §1
# [13] = molecular target: CRX (Homo sapiens, UniProt O43186 1-299); conditions: protein: recombinant; tags: N-terminal GST; dsDNA, one strand shown
# CRX, sequence (O43186 whole entry): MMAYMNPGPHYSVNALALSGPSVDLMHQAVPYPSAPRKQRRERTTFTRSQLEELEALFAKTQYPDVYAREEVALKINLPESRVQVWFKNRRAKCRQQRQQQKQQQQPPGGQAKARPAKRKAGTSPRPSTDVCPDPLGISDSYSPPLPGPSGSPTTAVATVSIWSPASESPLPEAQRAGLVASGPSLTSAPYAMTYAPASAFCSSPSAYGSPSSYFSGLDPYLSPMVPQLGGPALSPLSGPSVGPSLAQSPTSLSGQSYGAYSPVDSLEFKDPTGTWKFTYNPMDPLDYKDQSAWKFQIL
# Method in brief: as §1
# [14] = molecular target: ETV1 (Homo sapiens, UniProt P50549 1-477); conditions: protein: recombinant; tags: N-terminal GST; dsDNA, one strand shown
# ETV1, sequence (P50549 whole entry): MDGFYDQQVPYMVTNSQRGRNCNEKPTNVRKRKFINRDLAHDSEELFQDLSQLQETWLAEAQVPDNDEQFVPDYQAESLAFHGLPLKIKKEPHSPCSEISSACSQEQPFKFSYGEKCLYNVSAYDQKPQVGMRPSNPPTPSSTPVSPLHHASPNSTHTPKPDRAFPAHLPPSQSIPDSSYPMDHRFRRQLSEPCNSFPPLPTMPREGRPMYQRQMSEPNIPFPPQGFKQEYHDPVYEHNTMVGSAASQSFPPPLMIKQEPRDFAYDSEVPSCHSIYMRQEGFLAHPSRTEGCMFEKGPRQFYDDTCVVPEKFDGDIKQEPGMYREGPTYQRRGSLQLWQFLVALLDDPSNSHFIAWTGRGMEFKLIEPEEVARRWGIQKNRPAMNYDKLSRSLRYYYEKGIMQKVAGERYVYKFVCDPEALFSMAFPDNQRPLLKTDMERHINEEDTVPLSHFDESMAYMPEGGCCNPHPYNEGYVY
# Method in brief: as §1
# [15] = molecular target: T8, ERF (Homo sapiens, UniProt P50548 1-548); conditions: protein: recombinant; tags: N-terminal GST; dsDNA, one strand shown
# T8 sequence: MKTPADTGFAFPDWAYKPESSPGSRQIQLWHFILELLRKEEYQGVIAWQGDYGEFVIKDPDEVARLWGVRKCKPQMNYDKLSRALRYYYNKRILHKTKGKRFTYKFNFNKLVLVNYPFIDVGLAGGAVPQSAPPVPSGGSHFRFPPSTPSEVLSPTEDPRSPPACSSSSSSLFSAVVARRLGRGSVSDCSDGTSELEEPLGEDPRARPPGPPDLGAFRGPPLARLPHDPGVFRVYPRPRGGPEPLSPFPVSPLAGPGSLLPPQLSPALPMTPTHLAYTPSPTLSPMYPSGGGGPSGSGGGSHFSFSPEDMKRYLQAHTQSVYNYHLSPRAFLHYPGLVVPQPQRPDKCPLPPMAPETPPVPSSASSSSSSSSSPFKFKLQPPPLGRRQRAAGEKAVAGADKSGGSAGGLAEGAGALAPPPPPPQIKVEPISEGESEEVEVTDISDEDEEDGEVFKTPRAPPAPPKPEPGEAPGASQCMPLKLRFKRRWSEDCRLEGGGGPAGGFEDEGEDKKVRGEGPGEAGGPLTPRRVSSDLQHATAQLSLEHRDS
# Method in brief: as §1
sequence,measurement,setting,value
TCGCGA,binding signal,[1],"1.59 fold enrichment (6-mer frequency, TF over GST control)"
TCGAGG,binding signal,[1],"1.04 fold enrichment (6-mer frequency, TF over GST control)"
GTGGAA,binding signal,[2],"1.15 fold enrichment (6-mer frequency, TF over GST control)"
same,binding signal,[1],"1.23 fold enrichment (6-mer frequency, TF over GST control)"
same,binding signal,[3],"1.02 fold enrichment (6-mer frequency, TF over GST control)"
same,binding signal,[4],"1.06 fold enrichment (6-mer frequency, TF over GST control)"
same,binding signal,[5],"1.02 fold enrichment (6-mer frequency, TF over GST control)"
TTAGCC,binding signal,[6],"1.01 fold enrichment (6-mer frequency, TF over GST control)"
same,binding signal,[7],"1.06 fold enrichment (6-mer frequency, TF over GST control)"
same,binding signal,[8],"1.03 fold enrichment (6-mer frequency, TF over GST control)"
same,binding signal,[9],"1 fold enrichment (6-mer frequency, TF over GST control)"
same,binding signal,[10],"1.02 fold enrichment (6-mer frequency, TF over GST control)"
same,binding signal,[1],"1.45 fold enrichment (6-mer frequency, TF over GST control)"
same,binding signal,[3],"1.04 fold enrichment (6-mer frequency, TF over GST control)"
same,binding signal,[11],"1.01 fold enrichment (6-mer frequency, TF over GST control)"
same,binding signal,[12],"1.06 fold enrichment (6-mer frequency, TF over GST control)"
same,binding signal,[13],"2.22 fold enrichment (6-mer frequency, TF over GST control)"
same,binding signal,[14],"1.02 fold enrichment (6-mer frequency, TF over GST control)"
same,binding signal,[15],"1.07 fold enrichment (6-mer frequency, TF over GST control)"
